According to PubChem BioAssay (EPA / NIEHS):
Several values for one entry are separate records, joined by “and”; a condition that tells them apart may be missing. Equal entries are not always repeated. Some compounds were tested as several samples or in several runs, with calls that do not always agree. Activity calls are given as the source filed them. How the source made its calls: active means hit-call score of the fitted dose curve at least 0.9, where 1 is the maximum; inactive means score below 0.9.

Tests used:
[1] = APR_HepG2_P-H2AX_24hr: Apredica 24-hour HepG2 Assay for H2AX Phosphorylation (AID 2282920); details: high-content imaging, actives raise or lower the signal
Procedure, shortened: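 HCS fluorescence imaging of phospho-H2A.x immunostain (with Hoechst 33342 nuclear counterstain) in HepG2 after 24 hr compound exposure; 10 concentrations, 0.39–200 uM, duplicate wells, 0.5% v/v DMSO. Gain or loss of signal fitted relative to DMSO baseline.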

[2] = APR_HepG2_StressKinase_72hr: Apredica 72-hour HepG2 Assay for Stress Kinase (AID 2282921); details: HepG2 stress kinase (phospho-c-Jun) imaging, actives raise or lower the signal
Procedure, shortened: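 Stress kinase signal reflects nuclear phospho-c-Jun staining in fixed, permeabilized cells exposed 72 h to compound at 0.39–200 uM; DMSO-normalized, fitted for increases or decreases.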

[3] = APR_HepG2_StressKinase_24hr: Apredica 24-hour HepG2 Assay for Stress Kinase (AID 2282922); details: HepG2 stress kinase (phospho-c-Jun) imaging, actives raise or lower the signal
Procedure, shortened: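 After 24 hr compound treatment (up to 200 uM, final DMSO 0.5% v/v), HepG2 cells are fixed and multiplex-labeled; phospho-c-Jun intensity is captured by high-content fluorescence imaging and analyzed relative to DMSO.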

[4] = APR_HepG2_p53Act_72hr: Apredica 72-hour HepG2 Assay for p53 Activation (AID 2282923); details: high-content imaging, actives raise or lower the signal;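 further: average cellular p53 protein immunofluorescence intensity in HepG2 cells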
Procedure, shortened: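 Fixed-cell p53 staining (sheep primary, Cy5 secondary) measured by fluorescence imaging following 72 hr treatment at 0.39–200 uM in 0.5% DMSO; DMSO served as negative control and baseline.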

[5] = APR_HepG2_NuclearSize_72hr: Apredica 72-hour HepG2 Assay for Nuclear Size (AID 2282925); details: high-content imaging, actives raise or lower the signal
Procedure, shortened: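 Compounds (0.39–200 uM, final DMSO 0.5%) were applied to HepG2 for 72 hr. Cells were then formaldehyde-fixed, permeabilized and labelled with Hoechst 33342. Nuclear diameter was quantified from six images per well.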

[6] = ATG_CRE_CIS: Attagene CIS-FACTORIAL HepG2 Assay for human cAMP Responsive Element (CRE) binding protein 3 (AID 2282926); details: HepG2 CRE cis-reporter, Attagene multiplexed mRNA; actives raise or lower the signal
Procedure, shortened: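 Readout: fluorescently labelled reporter transcripts resolved by capillary electrophoresis after RT-PCR, taken 24 h post-dosing in transfected HepG2. Endogenous transcription factor activity drives each cis-element reporter; gain or loss of signal fitted relative to DMSO control.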

[7] = target: CCAAT/enhancer-binding protein beta (Homo sapiens) (UniProt P17676); experiment: ATG_C_EBP_CIS: Attagene CIS-FACTORIAL HepG2 Assay for human CCAAT/Enhancer Binding Protein (C/EBP) beta (AID 2282927); details: HepG2 Attagene cis-factorial transcription factor reporter; actives raise or lower the signal
Sequence of CCAAT/enhancer-binding protein beta (Homo sapiens) (P17676 whole entry, looked up, the tested form may be a part): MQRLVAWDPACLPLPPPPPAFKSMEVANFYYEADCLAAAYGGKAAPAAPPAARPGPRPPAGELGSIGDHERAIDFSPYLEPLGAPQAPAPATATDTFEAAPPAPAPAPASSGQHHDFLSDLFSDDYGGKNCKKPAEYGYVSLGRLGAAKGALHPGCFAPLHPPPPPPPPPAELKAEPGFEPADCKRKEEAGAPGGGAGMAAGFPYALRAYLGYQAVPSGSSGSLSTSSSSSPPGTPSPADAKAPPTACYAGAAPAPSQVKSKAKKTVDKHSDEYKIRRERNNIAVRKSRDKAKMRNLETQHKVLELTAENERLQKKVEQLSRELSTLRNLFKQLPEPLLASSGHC
Procedure, shortened: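 Chemical-treated HepG2 cells (24 h) bearing cis-regulated reporter constructs were processed for total RNA, then reverse transcription, PCR amplification, fluorescent primer extension and fragment analysis; gain- and loss-of-signal were fitted against DMSO.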

[8] = ATG_CMV_CIS: Attagene CIS-FACTORIAL HepG2 Assay for human CMV (Internal Marker) (AID 2282928); details: HepG2 CMV promoter reporter, transcription factor profiling; actives raise or lower the signal;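 further: endpoint acts as a background internal control marker rather than a target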
Procedure, shortened: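 Fluorescence intensity of RT-PCR-derived reporter fragments, resolved by capillary electrophoresis, gives the signal. HepG2 liver cells bearing transfected cis-element reporters were treated 24 h; activity in either direction was fit relative to DMSO-treated controls.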

[9] = ATG_DR4_LXR_CIS: Attagene CIS-FACTORIAL HepG2 Assay for human Liver X Receptor (LXR), DR4 submotif (AID 2282929); details: HepG2 Attagene DR4 cis-reporter, mRNA transcription; actives raise or lower the signal
Procedure, shortened: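 HepG2, transient MRTU transfection, cis-element (DR4) promoter; 24 h compound exposure; total RNA → oligo(dT) RT → PCR → 6-FAM primer extension → HpaI cut → CE. Gain/loss vs DMSO, bidirectional fit.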

[10] = target: Aryl hydrocarbon receptor (Homo sapiens) (UniProt P35869); experiment: ATG_Ahr_CIS: Attagene CIS-FACTORIAL HepG2 Assay for human Aryl Hydrocarbon Receptor (Ahr) (AID 2282930); details: HepG2 AhR cis-factorial reporter transcription; actives raise or lower the signal
Sequence of Aryl hydrocarbon receptor (Homo sapiens) (P35869 whole entry, looked up): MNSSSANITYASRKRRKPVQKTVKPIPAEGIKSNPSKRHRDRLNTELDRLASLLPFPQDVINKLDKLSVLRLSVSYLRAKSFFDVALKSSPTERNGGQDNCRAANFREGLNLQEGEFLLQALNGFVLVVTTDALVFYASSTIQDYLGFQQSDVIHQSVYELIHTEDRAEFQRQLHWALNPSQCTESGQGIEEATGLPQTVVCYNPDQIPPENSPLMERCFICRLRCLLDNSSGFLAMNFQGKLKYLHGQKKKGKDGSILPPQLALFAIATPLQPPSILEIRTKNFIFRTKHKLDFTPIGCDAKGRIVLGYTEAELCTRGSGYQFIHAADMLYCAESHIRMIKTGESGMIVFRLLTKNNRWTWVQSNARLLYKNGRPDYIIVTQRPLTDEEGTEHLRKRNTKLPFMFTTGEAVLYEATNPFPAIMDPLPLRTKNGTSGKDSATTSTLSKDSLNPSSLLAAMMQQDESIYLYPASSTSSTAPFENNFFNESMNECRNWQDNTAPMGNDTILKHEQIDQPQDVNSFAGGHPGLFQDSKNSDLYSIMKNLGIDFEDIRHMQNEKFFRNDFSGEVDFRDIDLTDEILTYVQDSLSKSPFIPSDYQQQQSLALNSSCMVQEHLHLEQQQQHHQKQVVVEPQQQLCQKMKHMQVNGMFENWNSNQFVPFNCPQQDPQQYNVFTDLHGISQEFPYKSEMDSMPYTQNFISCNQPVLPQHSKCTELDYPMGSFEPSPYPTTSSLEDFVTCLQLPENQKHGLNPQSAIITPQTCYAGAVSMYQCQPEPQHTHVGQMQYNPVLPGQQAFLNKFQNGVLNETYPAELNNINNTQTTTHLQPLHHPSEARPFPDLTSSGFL
Procedure, shortened: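 Following 24 h of chemical dosing, transfected HepG2 liver cells with cis-driven reporter units were lysed for RNA; reporter mRNA was quantified via RT-PCR and capillary electrophoresis, and responses fitted bidirectionally from DMSO.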

Measured: AC50

C=C(C)C(=O)[O][Sn]([CH2]CCC)([CH2]CCC)[CH2]CCC
active: [1] 0.159 µM | [4] 0.0408 µM | [5] 0.0558 µM | [8] 0.288 µM
inactive: all other assays above

CC12CC1(C)C(=O)N(c1cc(Cl)cc(Cl)c1)C2=O (stereo unspecified)
inactive: all assays above

Cn1sc(Cl)cc1=O
active: [1] 110 µM | [2] 111 µM | [4] 106 µM | [10] 67.3 µM
inactive: all other assays above

ClC1(Cl)C2(Cl)C3(Cl)C4(Cl)C(Cl)(Cl)C5(Cl)C3(Cl)C1(Cl)C5(Cl)C24Cl (stereo unspecified)
inactive: all assays above

CN(C)N=O
not listed: [10]
inactive: all other assays above

C[C@]12CCC(=O)C[C@@H]1CC[C@@H]1[C@@H]2CC[C@]2(C)[C@@H](O)CC[C@@H]12
active: [8] 52.1 µM | [9] 116 µM | [10] 23.1 µM
inactive: [1] | [2] | [3] | [4] | [5] | [6] | [7] | [8] | [9] | [10]

CC(C)(OO)c1ccccc1
active: [1] 69.3 µM | [2] 49.4 µM | [4] 45.7 µM
inactive: all other assays above

Cc1ccccc1N
inactive: all assays above

CCC(C)(C)c1ccc(O)c(C(C)(C)CC)c1
active: [1] 39.3 µM | [4] 29.7 µM | [8] 11.1 µM | [9] 4.91 µM
inactive: all other assays above

CC(C)(c1ccccc1)c1ccc(O)c(C(C)(C)c2ccccc2)c1
active: [1] 69.5 µM | [3] 134 µM | [6] 2.2 µM | [8] 14.9 µM
inactive: all other assays above

CCCCCCCCc1ccc(O)cc1
active: [9] 11.2 µM
inactive: [1] | [2] | [3] | [4] | [5] | [6] | [7] | [8] | [9] | [10]

O=C(O)C(F)(F)C(F)(F)C(F)(F)C(F)(F)C(F)(F)C(F)(F)C(F)(F)C(F)(F)C(F)(F)C(F)(F)F
active: [1] 71.5 µM | [3] 73.8 µM | [4] 85.3 µM | [7] 172 µM | [8] 50.4 µM and 31.3 µM | [9] 24.6 µM and 13.1 µM
inactive: [2] | [5] | [6] | [7] | [10]

O=C(O)C(Cl)(Cl)Cl
inactive: [1] | [2] | [3] | [4] | [5] | [6] | [7] | [8] | [9]
active: [1] 106 µM

C=CC(=O)OCCCCCC(C)C
not listed: [10]
inactive: all other assays above

CC(C)(C)c1cc(O)ccc1O
active: [5] 110 µM | [6] 151 µM | [7] 79.7 µM | [8] 64.7 µM | [9] 24.9 µM | [10] 1.85 µM
inactive: [1] | [2] | [3] | [4]

COc1cc(-c2ccc(N)c(OC)c2)ccc1N
active: [1] 50.8 µM | [4] 35.2 µM | [6] 31 µM and 29.3 µM | [7] 14.8 µM and 36.5 µM | [8] 10.5 µM and 27.8 µM
inactive: [1] | [2] | [3] | [4] | [5] | [9]

ClCC(Cl)CCl
not listed: [10]
inactive: all other assays above

ClCCBr
inactive: [6] | [7] | [8] | [9]

CCC(C)c1cccc(C(C)CC)c1O (stereo unspecified)
inactive: [6] | [7] | [8] | [9]

CC(=O)[O][Hg][c]1ccccc1
inactive: [5] | [8] | [9] | [10]
active: [1] 1.74 µM | [2] 7.33 µM | [3] 88.1 µM | [4] 4.66 µM | [6] 2.79 µM | [7] 1.64 µM

CCCCCCCCC(=O)NCc1ccc(O)c(OC)c1
inactive: [6] | [7] | [8]
active: [9] 54.5 µM

OCC(O)CCl (stereo unspecified)
inactive: [6] | [7] | [8] | [9]

Clc1ccc(COC(Cn2ccnc2)c2ccc(Cl)cc2Cl)cc1 (stereo unspecified)
inactive: [6] | [7] | [8]
active: [9] 4.8 µM

N#Cc1ccccn1
inactive: [6] | [7] | [8] | [9]

O=C(Nc1ccc2[nH]ccc2c1)c1cc2cc(F)ccc2n1Cc1cccc(F)c1
active: [1] 38.8 µM | [4] 19 µM | [7] 20.3 µM | [8] 11 µM | [9] 7.44 µM
inactive: [2] | [3] | [5] | [6] | [10]

O=c1[nH]c(=O)[nH]c(=O)[nH]1
inactive: all assays above

CNC(=O)O/N=C/C(C)(C)S(C)=O (stereo unspecified)
active: [9] 99.5 µM
inactive: [6] | [7] | [8]

C[C@H]1O[C@@H](O[C@H]2[C@@H](O)C[C@H](O[C@H]3[C@@H](O)C[C@H](O[C@H]4CC[C@@]5(C)[C@H](CC[C@@H]6[C@@H]5CC[C@]5(C)[C@@H](C7=CC(=O)OC7)CC[C@]65O)C4)O[C@@H]3C)O[C@@H]2C)C[C@H](O)[C@@H]1O
inactive: [6] | [8]
active: [7] 2.99 µM | [9] 0.0564 µM

ClC(Cl)=C(Cl)C(Cl)=C(Cl)Cl
active: [6] 180 µM | [9] 100 µM
inactive: [7] | [8]

COC[C@H](C)N(C(=O)CCl)c1c(C)csc1C
inactive: [6] | [7] | [8] | [9]

O=C(O)C(F)(F)C(F)(F)C(F)(F)C(F)(F)C(F)(F)C(F)(F)F
active: [2] 97.8 µM | [4] 10.2 µM | [5] 6.95 µM
inactive: all other assays above

Oc1cccc2cccnc12
inactive: [1] | [3] | [5] | [6] | [7] | [8] | [9]
active: [2] 18.8 µM | [4] 4.12 µM | [8] 139 µM

NC(=O)O
active: [1] 9.46 µM | [2] 3.02 µM | [3] 4.39 µM | [4] 3.66 µM | [5] 23.5 µM
inactive: all other assays above

C[C@@H]1C[C@@H]([C@H](O)CC2CC(=O)NC(=O)C2)C(=O)[C@@H](C)C1
inactive: [1] | [2] | [3] | [5] | [6] | [8]
active: [4] 4.8 µM | [6] 11.1 µM | [7] 1.31 µM [middle of 4 runs] | [8] 0.286 µM

CCN1CCC2(CC1)COc1cc3c(cc12)N(C(=O)c1ccc(-c2ccc(-c4nnc(C)o4)cc2C)cc1)CC3
inactive: [5] | [6] | [7] | [9]
active: [1] 28.9 µM | [2] 5.12 µM | [3] 47.9 µM | [4] 59.8 µM | [8] 5.81 µM

O=C1C2(Cl)C3(Cl)C4(Cl)C(Cl)(Cl)C5(Cl)C3(Cl)C1(Cl)C5(Cl)C24Cl (stereo unspecified)
active: [1] 46.6 µM | [2] 106 µM | [3] 60.5 µM | [4] 10.5 µM | [5] 24.1 µM | [6] 14.3 µM | [7] 17.7 µM | [8] 2.8 µM | [9] 2.8 µM and 4.23 µM
inactive: [6] | [7] | [8] | [9] | [10]

CCC(=O)C(CC(C)N(C)C)(c1ccccc1)c1ccccc1 (stereo unspecified)
active: [2] 78.9 µM | [4] 69.8 µM | [9] 92.4 µM
inactive: all other assays above

CC(C)(C)CC(C)(C)c1ccc(O)cc1
inactive: [1] | [2] | [3] | [4] | [5] | [6] | [7] | [8] | [9]
active: [8] 17.1 µM and 18 µM | [9] 14.4 µM

CCC(=O)c1ccccc1
inactive: [6] | [7] | [8] | [9]

COS(=O)(=O)c1ccc(C)cc1
inactive: [6] | [7] | [8] | [9]

O=C1CCCN1
inactive: [6] | [7] | [8] | [9]

COc1ccccc1OC
inactive: [6] | [7] | [8] | [9]

COP(=S)(OC)Oc1cc(Cl)c(Cl)cc1Cl
inactive: [6] | [7] | [8] | [9]

CCOC(=O)/C=C(C)/C=C/C[C@@H](C)CCCC(C)C
active: [6] 23.5 µM | [7] 179 µM | [8] 132 µM | [9] 53.5 µM
